± gives the standard deviation of the averaged measurements. Over roughly 1,600 compounds, “normalized growth (OD600, IQM-normalized) in LPM” has its median near 1; the lowest 2% begin near 0.014. The sample holds the lowest values, similar compounds and a random draw of the others, so the mix is not that of the screen.
Each compound was assayed on Salmonella enterica serovar Typhimurium SL1344 (assay: normalized growth (OD600, IQM-normalized) in LPM (fraction of plate interquartile mean); higher = more bacterial growth (less inhibition)). Settings: LPM pH 5.8; 10 µM; 16 h.
C[CH2][Hg][S]c1ccccc1C(=O)[O-].[Na+] gave a normalized growth of 0.00984 ± 0.0003. In the case of Oc1noc2c1CCNC2, the normalized growth is reported as 0.948 ± 0.041. For O=[N+]([O-])O[C@@H]1CO[C@H]2[C@@H]1OC[C@@H]2O, the normalized growth was 1.11 ± 0.026. CC(C)=CC1C(C(=O)OCc2cccc(Oc3ccccc3)c2)C1(C)C (stereo not given) showed a normalized growth of 0.894 ± 0.04. Work on CC(Cc1ccc(O)cc1)NCC(O)c1cc(O)cc(O)c1 (stereo not given) yielded a normalized growth of 1.087 ± 0.0059. For CCOP(=S)(OCC)Oc1nc(Cl)c(Cl)cc1Cl, the normalized growth was 1.33 ± 0.11. Compound CC(C)(O)C(Cl)(Cl)Cl has a normalized growth of 1 ± 0.032. For Oc1cc(Cl)ccc1Oc1ccc(Cl)cc1Cl, the normalized growth was 0.00811 ± 0.00016. In the case of CCCCOC(=O)c1ccccc1C(=O)OCCCC, the normalized growth is reported as 1.363 ± 0.0046. CCn1cc(C(=O)O)c(=O)c2cc3c(cc21)OCO3 was tested, and the normalized growth was 0.00952 ± 0.00073. In the case of O=C([O-])Cc1ccccc1.[Na+], the normalized growth is reported as 1.14 ± 0.026. Oc1ccc(Cl)cc1 showed a normalized growth of 0.971 ± 0.012. Oc1ccc2c3c1O[C@H]1[C@@H](O)CC[C@@]4(O)[C@@H](C2)N(CC2CCC2)CC[C@]314 was tested, and the normalized growth was 0.92 ± 0.12. For Cc1ccc(O)cc1.Cc1cccc(O)c1.Cc1ccccc1O, the normalized growth was 0.955 ± 0.19. With CC(=O)[O][Hg][c]1ccccc1 the normalized growth was 0.0096 ± 0.00029. In the case of O=C1CCO1, the normalized growth is reported as 0.959 ± 0.039. With NC(=O)C[S+]([O-])C(c1ccccc1)c1ccccc1 (stereo not given) the normalized growth was 0.865 ± 0.082. CC(C)C[C@H]1C(=O)N2CCC[C@H]2[C@]2(O)O[C@](NC(=O)[C@@H]3C=C4c5cccc6[nH]c(Br)c(c56)C[C@H]4N(C)C3)(C(C)C)C(=O)N12 was tested, and the normalized growth was 0.947 ± 0.03. NP(N)(=O)NC(=O)c1ccc(F)cc1 was tested, and the normalized growth was 1.06 ± 0.017. Compound Oc1ccc(Cl)cc1Cc1cc(Cl)ccc1O has a normalized growth of 0.895 ± 0.086. For C[N+]1(C)CCCC(OC(=O)C(O)(c2ccccc2)c2ccccc2)C1 (stereo not given), the normalized growth was 1.1 ± 0.011. In the case of [O-][n+]1ccccc1[S-].[O-][n+]1ccccc1[S-].[Zn+2], the normalized growth is reported as 0.00799 ± 0.00024. Work on O=[N+]([O-])C(Br)(CO)CO yielded a normalized growth of 0.786 ± 0.02. Work on CC[C@H]1CN2CC[C@H]1C[C@@H]2[C@@H](O)c1ccnc2ccc(OC)cc12 yielded a normalized growth of 0.912 ± 0.022. In the case of C[N+]12CCC(CC1)C(OC(=O)C(O)(c1ccccc1)c1ccccc1)C2 (stereo not given), the normalized growth is reported as 1.05 ± 0.026.

Reference: the supplement of paper PMC6331611
